In PubChem BioAssay AID652015 (National Center for Advancing Translational Sciences (NCATS), 2013):
Results filed as inconclusive are left out. Where a call stands in place of a potency, no number is given. Activity calls are given as the source filed them. The call rests on the fitted dose curve; in most records, active means well fitted inhibition curve with a large enough effect; inconclusive means small, poorly fitted or top-dose-only effect; inactive means no such curve, though single readings can be large or run the other way.

Target: Coelenterazine h 2-monooxygenase (Renilla reniformis) (UniProt P27652)
Assay: qHTS Assay for Inhibitors of Sea Pansy Luciferase from the GSK Published Protein Kinase Inhibitor Set
Details: purified Renilla luciferase, luminescence; series mostly up to 57.5 µM
From the text: FLuc (firefly luciferase) is the prototypical bioluminescent reporter gene from Photinus pyralis.[1] The enzyme catalyzes the oxidation luciferin via luciferin-AMP to produce light. FLuc is used in cell-based reporter gene-based assays for screening small molecule chemical libraries. However, small molecule luciferase inhibitors present in most large chemical libraries are often enriched in the output of high throughput screens using this reporter sometimes complicating interpretation and candidate selection.
RLuc is a bioluminescent reporter gene luciferase from Renilla reniformis, also known as the sea pansy. RLuc uses the luciferin substrate coelenterazine. RLuc is often used in combination with the nonhomologous luciferase FLuc (firefly luciferease) as a trasfection or pathway normalization control. Recently, non-homologous reporters have been described for high throughput screening 'coincidence' reporter gene strategies.
1. Fan F, Wood KV (2007) Bioluminescent assays for high-throughput screening. Assay Drug Dev Technol 5: 127-136.
2. Thorne N, Inglese J, Auld DS (2010) Illuminating insights into firefly luciferase and other bioluminescent reporters used in chemical biology. Chem Biol 17: 646-657.
3. […] Chem Biol 19: 1060-1072.
4. Michelini E, Cevenini L, Mezzanotte L, Coppa A, Roda A (2010) Cell-based assays: fuelling drug discovery. Anal Bioanal Chem 398: 227-238.
5. Cheng KC, Inglese J (2012) A coincidence reporter-gene system for high-throughput screening. Nat Methods 9: 937.
Biochemical renilla luciferase enzyme assay
NCGC Assay Protocol Summary:
Reagents: 50mM Tris acetate, pH 7.5; 100uM NaCl; 5uM Coelenterazine H (Promega #S2011); 0.01% Tween-20; 0.05% BSA; 1nM R. reniformis luciferase (Nanolight Technologies #314)
Control compounds used were a known renilla luciferase inhibitor BTS (Tocris Biosciences #1870) and DMSO.
Three microliters containing renilla luciferase substrate in buffer (final concentrations: 50mM Tris acetate, pH 7.5, 100uM NaCl, 0.01% Tween-20, 0.05% BSA, 5uM coelenterazine h) are dispensed into each well of a Greiner white, solid-bottom 1536-well format plate using a flying reagent dispenser (FRD). These assay plates were then treated with 23nL of compound or DMSO using a Kalypsys pin tool, which allows for delivery of a 7-point interplate titration of each compound to the assay plate (quantitative HTS), with final compound concentrations ranging from approximately 60uM to 300pM. One microliter of renilla luciferase in 50mM Tris-acetate buffer was then delivered by FRD to each well for a final enzyme concentration of 1nM. Luciferase activity was then measured using an Envision plate reader (PerkinElmer), with an average incubation time of 2 min.
Potency means the concentration at half of the fitted maximal effect.

Chain of Coelenterazine h 2-monooxygenase (Renilla reniformis) (P27652 whole entry, looked up): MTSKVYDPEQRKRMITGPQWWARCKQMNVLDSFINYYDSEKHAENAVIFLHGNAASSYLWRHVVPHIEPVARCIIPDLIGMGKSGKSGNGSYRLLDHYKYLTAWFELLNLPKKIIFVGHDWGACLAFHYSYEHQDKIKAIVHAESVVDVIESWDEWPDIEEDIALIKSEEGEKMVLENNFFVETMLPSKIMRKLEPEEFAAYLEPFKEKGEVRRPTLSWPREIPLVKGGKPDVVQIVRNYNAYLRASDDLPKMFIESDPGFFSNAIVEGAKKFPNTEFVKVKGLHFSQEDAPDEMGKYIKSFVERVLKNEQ

| SMILES | Potency |
| --- | --- |
| O=C(Nc1n[nH]c2nc(-c3ccco3)ccc12)C1CC1 | inactive |
| c1cnn2ncc(-c3ccnc(NCCCN4CCOCC4)n3)c2c1 | inactive |
| CCc1cccc(NC(=O)Nc2ccc(Oc3ccc4nc(NC(=O)OC)[nH]c4c3)cc2)c1 | inactive |
| CCc1nccc2c1nc(-c1nonc1N)n2CC | inactive |
| Fc1ccc(-c2ncn(C3CCNCC3)c2-c2ccnc(Oc3cccc(C(F)(F)F)c3)n2)cc1 | inactive |
| NS(=O)(=O)c1cccc(N=Cc2c(O)[nH]c3ccccc23)c1 | inactive |
| CNC(=O)c1cc(-c2ccc(F)cc2)cc(-c2ccc(S(=O)(=O)N3CCCC3)cc2)c1N | inactive |
| CCn1c(-c2nonc2N)nc2cnc(Oc3cccc(NC(=O)c4ccc(OCCN5CCOCC5)cc4)c3)cc21 | inactive |
| Fc1ccc(-c2ncn(CCCN3CCOCC3)c2-c2ccncc2)cc1 | inactive |
| CN1CCC(C(=O)Nc2n[nH]c3nnc(-c4ccccc4)cc23)CC1 | inactive |
| COc1cc(N2CCN(C(C)C)CC2)ccc1Nc1nc(Nc2ccc(F)cc2C(=O)NCC(O)CO)c2cc[nH]c2n1 (stereo not given) | inactive |
| COc1ccc(-c2nn3ncccc3c2-c2ccnc(Nc3ccc4c(c3)OCCO4)n2)cc1 | inactive |
| CCc1cccc(CC)c1C=Cc1cncc(C(=O)NC)c1 | inactive |
| FC(F)(F)c1cccc(-c2nn3ncccc3c2-c2ccnc(Nc3ccc4c(c3)OCCO4)n2)c1 | inactive |
| COc1cc2ncn(-c3cc(OC(C)c4ccccc4Cl)c(C(N)=O)s3)c2cc1OC (stereo not given) | inactive |
| N#Cc1c(NC(=O)CN2CCOCC2)sc2c1CCCC2 | inactive |
| NCc1ccc(-c2nc(-c3ccc(Cl)c(O)c3)c(-c3ccncc3)[nH]2)cc1 | inactive |
| CCCNc1cccc(-n2ncc3c(NN=Cc4ccncc4)ncnc32)c1 | inactive |
| NC(=O)c1ccc(-c2nc(-c3ccc4c(c3)OCO4)c(-c3ccccn3)[nH]2)cc1 | inactive |
| COc1cc(C)c(NC(=O)CN(C)C)cc1Nc1nc(Nc2cccc(F)c2C(N)=O)c2cc[nH]c2n1 | inactive |

| SMILES | Potency |
| --- | --- |
| Fc1ccc(-c2c(-c3ccncc3)nc3n2CCS3)cc1 | inactive |
| CC(=O)Nc1cccc(C#Cc2cncnc2Nc2ccc(OCc3cccc(F)c3)c(Cl)c2)c1 | inactive |
| Fc1cccc(COc2ccc(Nc3ncnc4cc(-c5ccc[nH]5)sc34)cc2Cl)c1 | inactive |
| N#Cc1ccc(Oc2nccc(-c3c(-c4ccc(F)cc4)ncn3C3CCNCC3)n2)cc1 | inactive |
| Nc1ncnc2occ(-c3ccc(NC(=O)Nc4cccc(C(F)(F)F)c4)cc3)c12 | inactive |
| COc1ccc2c(-c3ccnc(Nc4cccc(OC(F)(F)F)c4)n3)cnn2n1 | inactive |
| CCn1cc(-c2ccnc3[nH]ccc23)c(-c2cccc(NC(=O)Nc3ccc(OCc4ccccc4)cc3)c2)n1 | inactive |
| COc1ccccc1-c1cc(C=C2C(=O)Nc3ncc(Br)cc32)cc(Br)c1O | 8.19 µM (active) |
| COc1c(C(N)=O)cc(-c2ccc(Cl)cc2)cc1-c1ccc(S(N)(=O)=O)cc1 | inactive |
| N#Cc1c(NC(=O)c2ccc(F)cc2)sc2c1CCCC2 | inactive |
| Fc1ccc(Nc2nccc(-c3c(-c4ccc(C(F)(F)F)cc4)nn4ncccc34)n2)cc1F | inactive |
| CN1CCC(n2cnc(-c3ccc(F)cc3)c2-c2ccnc(Nc3ccccc3)n2)CC1 | inactive |
| Nc1ncnc2occ(-c3ccc(NC(=O)Nc4cc(C(F)(F)F)ccc4F)cc3)c12 | inactive |
| Cc1ccc2[nH]c(O)c(N=Nc3ccc(S(N)(=O)=O)cc3)c2c1 | inactive |
| COc1cccc(-n2ncc3c(NN=Cc4ccc(F)cc4)ncnc32)c1 | inactive |
| Oc1[nH]c2ccccc2c1C=Nc1ccc(-n2cncn2)cc1 | inactive |
| CC(C)c1ccc2c(N=Nc3ccc(S(N)(=O)=O)cc3)c(O)[nH]c2c1 | inactive |
| CCn1c(-c2nonc2N)nc2c(C#CC(C)(C)O)nc(CN3CCCC3)cc21 | inactive |
| CS(=O)(=O)CCNCc1ccc(-c2ccc3ncnc(Nc4ccc(OCc5ccccc5)c(Cl)c4)c3c2)o1 | inactive |
| NS(=O)(=O)c1ccc(-c2ccc3c(NC(=O)C4CC4)n[nH]c3c2)cc1 | inactive |
